ANO1 activ – activators or potentiators of mouse TMEM16A chloride channel; Q8BHY3; HEK293 TMEM16A/YFP-H148Q/I152L, iodide quench fluorescence; stronger effect = lower value; B-score at 10 µM; 340,000 compounds, 0.3% hits; AID 623877;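 active = fluorescence-ratio B-score plate-corrected deviation score at least 3 library SD below zero, with starting fluorescence score within 5 deviations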;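 also: channel opened by trigger with iodide after compound preincubation; score built on the fluorescence ratio of max minus min over baseline; more negative score means more quench and so TMEM16A activation or potentiation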
Kir21 inh – Kir2.1 (mouse) channel inhibition; HEK293-Kir2.1, FluxOR thallium flux fluorescence; stronger effect = lower value; 310,000 compounds, 0.85% hits; P35561; AID 1672; B-score at 10 µM;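 active = fluorescence ratio B-score at or below minus 3 SD of library scores, with starting-brightness B-score within 2 SD, cut at about -4.2 in these data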;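 also: channel flux triggered by added potassium and thallium sulfate stimulus; B-score of peak minus minimum fluorescence over baseline after thallium stimulus; more negative B-score means stronger Kir2.1 block with less thallium influx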
TMEM16A inh – blocks the mouse calcium-activated chloride channel TMEM16A; AID 588511; 310,000 compounds, 1.2% hits; Q8BHY3; normalized B-score (activity score, 25-100; higher = stronger inhibition) at 10 µM; HEK293 TMEM16A/YFP iodide influx fluorescence, ionomycin;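 active = ratio plate-corrected score three or more library SD toward inhibition, starting fluorescence score within five deviations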;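 also: score derived from kinetic fluorescence span divided by baseline fluorescence per well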
GPR7 antag – human neuropeptides B/W receptor 1 antagonism; AID 1861; GPR7-expressing cells, fluorescence antagonist assay; P48145; inhibition, % at 4.4 µM; 290,000 compounds, 1.1% hits; in the data active = inhibition above about 16%, passing the limit was not always enough;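 also: cells stimulated with the agonist NPW; 0% = agonist with vehicle and 100% = vehicle without agonist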
CHT inh – human CHT choline transport inhibition | Q9GZV3 | CHT-expressing cells, membrane potential dye, choline response; stronger effect = lower value | B-score at 10 µM | 310,000 compounds, 0.86% hits | AID 488975;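 active = B-score over 3 SD under the library average, and starting fluorescence ratio not unusually high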;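 also: choline stimulus applied at its EC90 after an EC20 pre-addition; B-score computed on integrated fluorescence ratio after choline addition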
Target sequence (Q9GZV3 whole entry, looked up): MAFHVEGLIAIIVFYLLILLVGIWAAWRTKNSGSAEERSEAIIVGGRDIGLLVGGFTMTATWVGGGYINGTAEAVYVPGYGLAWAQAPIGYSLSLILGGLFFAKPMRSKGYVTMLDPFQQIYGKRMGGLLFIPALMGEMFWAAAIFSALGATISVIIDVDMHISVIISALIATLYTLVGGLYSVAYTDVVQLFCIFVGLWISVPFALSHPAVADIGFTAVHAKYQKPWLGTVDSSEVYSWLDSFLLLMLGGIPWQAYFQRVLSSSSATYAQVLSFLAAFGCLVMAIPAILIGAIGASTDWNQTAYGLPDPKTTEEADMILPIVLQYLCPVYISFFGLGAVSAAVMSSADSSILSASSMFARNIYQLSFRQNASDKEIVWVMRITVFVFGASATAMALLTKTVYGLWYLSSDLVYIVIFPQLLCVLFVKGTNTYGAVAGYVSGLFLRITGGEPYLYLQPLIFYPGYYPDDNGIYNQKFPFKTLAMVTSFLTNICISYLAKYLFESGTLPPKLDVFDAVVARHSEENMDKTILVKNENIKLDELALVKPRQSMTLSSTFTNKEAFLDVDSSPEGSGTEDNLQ
CHT allo act – allosteric activators of human choline transporter CHT | Q9GZV3 | CHT-expressing cells, membrane potential dye, choline EC20; stronger effect = higher value; LV-AA mutant CHT in HEK293 cells | B-score at 10 µM | 310,000 compounds, 0.49% hits;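 active = initial fluorescence not abnormally high and integrated response B-score, plate-corrected, over 3 SD above library mean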
CHT act confirm – human CHT activation, confirmatory screen; shares compounds with CHT allo act; CHT-expressing cells, membrane potential dye fluorescence (FDSS); % of choline EC20–EC90 response window; HEK293 expressing CHT LV-AA mutant; choline added at its EC20; activation, % at 10 µM; 2,500 compounds, 91% hits;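 active = primary screen active, with duplicate mean activation above negative control mean plus 3 SD, cut at about 11% in these data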
HEK293 MP dye – activity in parental HEK293 cells lacking CHT; shares compounds with CHT allo act; membrane potential dye fluorescence (FDSS); measured after EC20 choline addition; ratio readout change at 10 µM, hits read low; 2,500 compounds, 62% hits;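 active = duplicate-averaged ratio beyond 3 SD from buffer wells, up or down, though filed actives are nearly all decreases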
TMEM16A reconf – TMEM16A (mouse) chloride channel inhibition, re-confirmation; shares compounds with TMEM16A inh; HEK293 TMEM16A/YFP-H148Q, iodide quench fluorescence; ionomycin added to raise cell calcium; AID 652189; 2,300 compounds, 39% hits; inhibition, % at 10 µM;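 active = mean duplicate percent inhibition, scaled so buffer wells are 0 and the reference blocker 100, over three buffer SD above buffer mean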
HEK293 Ca mobil – counter-screen for TMEM16A inhibitors: effect on calcium mobilization | shares compounds with TMEM16A inh | calcium response (% of ionomycin), % at 10 µM | TMEM16A/YFP HEK293, Fluo4 calcium mobilization | 2,300 compounds, 2% hits | AID 652231;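 active = duplicate-averaged calcium signal over 20% of the ionomycin maximum, relative to buffer baseline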;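 also: each well's signal is peak minus trough fluorescence divided by its pre-addition baseline; 0% = buffer wells and 100% = ionomycin wells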
Parental YFP cnt – parental YFP-HEK293 iodide quench counter-screen activity | YFP ratio F(max-min)/F0 at 10 µM | ionomycin | 2,300 tested, under 10 active | shares compounds with TMEM16A inh;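 active = yellow fluorescent protein signal ratio exceeding the buffer control mean by over 5 SD of those controls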;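 also: ratio is mean of duplicate wells from kinetic YFP trace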
ClC-1 inh – blocks the rat ClC-1 voltage-dependent chloride channel | CHO ClC-1-YFP, iodide influx fluorescence quench; iodide control reads 0, buffer control 100 | 2,300 tested, under 10 active | shares compounds with TMEM16A inh | ratio percent, % at 10 µM;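 active = duplicate-mean ratio percent above the mean of iodide-only control wells, which defines zero, plus 5 of their SD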;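 also: higher percent means stronger block of ClC-1 iodide influx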
* hit, by the source's call; i = inactive; · = no result given. Shown are actives, neighbours in structure and some others; about 3.7% of the full set was active somewhere.

SMILES	ANO1 activ	Kir21 inh	TMEM16A inh	GPR7 antag	CHT inh	CHT allo act	CHT act confirm	HEK293 MP dye	others
CCN1CCCC1CNC(=O)CSc1cc(=O)n(C)c2cc(Cl)ccc12 (stereo unspecified)	i	-1	i	-9	i	i	50*	-34*
COc1cc(OC)c2c(-c3ccccc3)cc(=O)oc2c1C(CCN1CCCC(C)C1)c1ccc2c(c1)OCO2 (stereo unspecified)	i	-2.7	i	·	i	i	·	·
Cc1ccc(OCCOCCN2CCN(C)CC2)c([N+](=O)[O-])c1	i	0.11	i	-2	i	i	·	·
CNCc1ccccc1OCc1ccc(F)cc1	i	-2.5	i	-5	i	i	·	·
CCOc1ccccc1C(=O)Nc1cc2c(cc1N1CCCC1)n(CC)c(=O)n2CC	i	-1.8	i	-11	i	i	51*	i
CCOc1ccc(Cc2c(Cl)nc(SC)nc2N(C)C)cc1	i	-0.05	25*	10	i	6.4*	28*	i	TMEM16A reconf=i;HEK293 Ca mobil=i;Parental YFP cnt=-1.3;ClC-1 inh=-12
c1ccc(CN2c3ccccc3-c3nc4ccccc4n3C2c2ccccn2)cc1 (stereo unspecified)	i	-0.37	i	13	i	6.4*	52*	i
CC(CC12CC3CC(CC(C3)C1)C2)NCc1ccccc1O (stereo unspecified)	i	-5*	i	17	i	i	5	i
COCCSc1nnc(NC(=O)CCS(=O)(=O)c2ccccc2)s1	i	-1.6	i	-17	i	i	·	·
COc1ccc(CC2(C)OC(c3ccc(C)cc3)=NN2C(C)=O)cc1 (stereo unspecified)	i	-0.59	i	-10	i	i	·	·
C[n+]1c2n(c3ccccc31)N=C(c1ccc(-c3ccccc3)cc1)CS2	i	-2.9	i	6	i	7.9*	40*	-35*
CC(C)=CCN1CCN(Cc2cccn2-c2ccccn2)CC1CCO (stereo unspecified)	i	0.13	i	-2	i	i	·	·
CCCCn1c(N)c(N(CCOC)C(=O)c2ccc(COc3ccccc3)o2)c(=O)[nH]c1=O	i	1.2	i	·	i	6.7*	16*	i
Cc1cc2ncn(-c3ncnc4scc(-c5ccccc5)c34)c2cc1C	i	-1.4	i	10	i	8.4*	21*	i
FC(F)Sc1ccc(-n2c(-c3ccc(Cl)cc3)c[n+]3c2CCC3)cc1	i	-0.86	i	-10	i	6.3*	30*	-35*
Nc1nc(N2CCCCC2)nc2ccccc12	i	-0.15	i	7	i	i	·	·
Cc1ccc(S(=O)(=O)/N=C(/c2ccc(F)cc2)N2CCCCC2)cc1	i	-0.28	i	2	i	i	·	·
Cc1sc2ncn3c(C)nnc3c2c1C	i	1.8	i	-14	i	7*	59*	-58*
COC(=O)c1c(NC(NC(=O)c2ccccc2)(C(F)(F)F)C(F)(F)F)sc2c1CCN(C)C2	i	0.87	i	-8	i	7.2*	69*	-59*
Cc1ccc(Cl)c(OCCCN(C)Cc2ccccc2)c1	i	-2.2	i	1	i	i	·	·
CN(Cc1c(C(=O)N2CCc3ccccc3C2)nc2ccc(Cl)cn12)C(C1CC1)C1CC1	i	-3.7	i	-6	i	i	·	·
Clc1ccc(OCCCCCN2CCCC2)c(Br)c1	i	-2.8	i	5	i	i	·	·
CC(C)NS(=O)(=O)c1ccc(OCC(=O)N2CCc3ccccc3C2)cc1	i	0.48	i	2	i	i	·	·
c1ccc(-c2cccc(-c3ccccn3)n2)nc1	i	-0.02	i	-6	i	i	14*	-47*
COc1cc(/C=C2/SC(=S)N(Cc3ccccc3)C2=O)ccc1O	i	0.75	i	-11	i	i	·	·
SMILES	ANO1 activ	Kir21 inh	TMEM16A inh	GPR7 antag	CHT inh	CHT allo act	CHT act confirm	HEK293 MP dye	others
CCCc1nnc(NC(=O)C(CC)OC(=O)c2cc(C)nc3ccccc23)s1 (stereo unspecified)	i	-0.98	100*	-10	i	6.3*	22*	i	TMEM16A reconf=i;HEK293 Ca mobil=i;Parental YFP cnt=-1.1;ClC-1 inh=-16
COCCCNC(=S)N(Cc1ccccc1)Cc1ccccc1	i	-3.1	i	-4	i	i	·	·
COc1ccc(CC(=O)NCC2CCCN(Cc3cccc(SC)c3)C2)cc1 (stereo unspecified)	i	-0.58	i	16	i	i	·	·
CC(=O)c1ccc(Nc2cc(C)nc3ccc(C)cc23)cc1	i	-1.2	i	0	i	i	·	·
CCO[C@H]1OC(C(=O)NCc2nc3ccccc3[nH]2)=C[C@@H](C2CC2)[C@@H]1CCCO	i	0.21	i	3	i	i	26*	i
CCN=C1S/C(=C\c2cc(OCC)c(O)cc2Br)C(=O)N1CC	i	-0.12	i	-14	i	i	·	·
CC1CCC(N2CCN(C(=O)c3ccccc3F)CC2)CC1 (stereo unspecified)	i	-1.6	i	-16	i	i	·	·

Screens deposited in PubChem by several laboratories.
